# Only some compounds are listed: those with a hit (about 1.6% of all), similar ones and a draw of the others.
# KCNQ2 block = blocks the rat KCNQ2 potassium channel | B-score at 10 µM | O88943 | CHO-K1 KCNQ2, FluxOR thallium flux, 20 min; hits give low values | 310,000 tested, 1.1% active;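 active means fluorescence ratio B-score at most minus 3 library SDs, with starting brightness B-score within 2 library SDs, cut at about -5.5 in these data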
# Target sequence (O88943 whole entry, looked up): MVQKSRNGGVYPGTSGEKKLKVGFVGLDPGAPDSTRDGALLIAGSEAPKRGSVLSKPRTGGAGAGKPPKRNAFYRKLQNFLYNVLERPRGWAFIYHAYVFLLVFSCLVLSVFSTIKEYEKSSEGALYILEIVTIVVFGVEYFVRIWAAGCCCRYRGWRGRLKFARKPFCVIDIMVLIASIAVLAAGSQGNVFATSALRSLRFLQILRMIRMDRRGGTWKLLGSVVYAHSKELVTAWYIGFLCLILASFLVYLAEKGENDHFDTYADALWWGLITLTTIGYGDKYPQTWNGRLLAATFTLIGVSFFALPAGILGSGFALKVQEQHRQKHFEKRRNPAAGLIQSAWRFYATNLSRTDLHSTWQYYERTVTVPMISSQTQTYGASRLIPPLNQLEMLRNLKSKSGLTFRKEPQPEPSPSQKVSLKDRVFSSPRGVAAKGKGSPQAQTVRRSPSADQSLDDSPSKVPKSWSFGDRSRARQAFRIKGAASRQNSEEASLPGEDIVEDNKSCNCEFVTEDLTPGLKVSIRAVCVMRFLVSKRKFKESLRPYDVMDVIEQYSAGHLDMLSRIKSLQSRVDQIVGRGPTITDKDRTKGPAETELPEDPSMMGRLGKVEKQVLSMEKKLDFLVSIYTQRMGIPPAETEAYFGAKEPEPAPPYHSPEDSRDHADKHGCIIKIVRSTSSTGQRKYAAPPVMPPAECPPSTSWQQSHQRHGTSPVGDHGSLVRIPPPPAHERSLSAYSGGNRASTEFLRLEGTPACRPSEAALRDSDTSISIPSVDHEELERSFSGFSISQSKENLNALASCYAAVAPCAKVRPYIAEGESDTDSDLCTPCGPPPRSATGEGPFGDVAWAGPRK
# KCNQ2 pot = enhances the rat KCNQ2 potassium channel. O88943. CHO-K1 KCNQ2, FluxOR thallium flux fluorescence; hits give high values. B-score at 10 µM. 310,000 tested, 0.54% active;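 active means fluorescence ratio B-score at least 3 SD of library B-scores, with initial fluorescence B-score within 3 of them, cut at about 5.3 in these data; same plate scores as AID 2156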;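 further: B-score of peak minus minimum over baseline fluorescence ratio after K+ and Tl+ stimulus; positive B-score means potentiation of KCNQ2 with more thallium influx and brighter signal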
# KCNQ2 block conf = confirmation of rat KCNQ2 potassium channel inhibitors. 1,000 tested, 57% active. KCNQ2-expressing cells, thallium flux, inhibition; hits give low values. AID 493025. shares compounds with KCNQ2 block. activity change, negative = inhibition, % at 10 µM;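 further: 0% = vehicle wells and values are ratio percent relative to vehicle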
# KCNQ1 spec = selectivity of KCNQ2 inhibitors against human KCNQ1. shares compounds with KCNQ2 block. KCNQ1-expressing cells, FluxOR thallium flux fluorescence; hits give low values. activity change, negative = inhibition, % at 10 µM. 1,000 tested, 15% active;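 active means activity change at least 3 SD of negative controls below their mean in both duplicate wells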;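 further: CHO cells stably transfected with KCNQ1 and depolarized by potassium stimulus; peak minus minimum fluorescence over baseline after thallium addition; 0% = vehicle negative control and -100% = blank without thallium stimulus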
# CHO parental ctr = KCNQ2 inhibitor counter-screen hit in parental CHO cells; shares compounds with KCNQ2 block; thallium flux counter-screen; hits give low values; activity change, % at 10 µM; 1,000 tested, 14% active; AID 493029;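 further: 0% = vehicle negative controls with stimulus buffer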
# KCNQ2 inh confirm = rat KCNQ2 inhibition confirmed by electrophysiology; shares compounds with KCNQ2 block; KCNQ2-expressing cells, automated patch clamp current; calls only at 10 µM; 550 tested, 49% active
# * marks the source's active call; other numbers are inactive results; i = inactive; nt = not tested or not shown; + = active, no number. Unless noted, how the calls were made is not given here.
SMILES,KCNQ2 block,KCNQ2 pot,KCNQ2 block conf,KCNQ1 spec,CHO parental ctr,others
CC12CCC(c3c(C(=O)O)nn(-c4ccccc4)c31)C2(C)C (stereo not given),i,0.88,nt,nt,nt,
CNC(=O)c1ccc(-c2sc3nc(N4CCOCC4)c4c(c3c2N)CC(C)(C)OC4)o1,i,0.03,nt,nt,nt,
O=C(CCN1CCOCC1)c1ccc2c(c1)OCCO2,-7.4*,-7.4,i,i,i,
Cc1cccc(OCC(=O)NC(=S)Nc2ccccc2N2CCOCC2)c1C,i,nt,nt,nt,nt,
COc1ccccc1CCNS(=O)(=O)c1cc2c3c(c1)CCN3C(=O)CC2,i,nt,nt,nt,nt,
c1ccc(N2CCN(c3ccccc3)C2c2cccs2)cc1,-7*,-7,i,i,i,
O=C(CCNc1ccccc1)c1cccc([N+](=O)[O-])c1,-7.9*,-7.9,i,i,i,
C=CCNC(=S)NNc1nc2sc3c(c2c(=O)[nH]1)CC(C)(C)OC3,i,nt,nt,nt,nt,
COC(=O)Nc1c(-c2ccccc2)nc2ccc(Cl)cn12,i,nt,nt,nt,nt,
Cc1ccc(C2(CCNC(C)c3cccs3)CCOC(C(C)C)C2)cc1 (stereo not given),i,nt,nt,nt,nt,
COc1ccc(C(=O)c2ccc(Cl)cc2)cc1,i,0.7,nt,nt,nt,
Cn1c(-[n+]2c(-c3ccccc3)cc(-c3ccccc3)cc2-c2ccccc2)nc2c([N+](=O)[O-])cccc21,i,nt,nt,nt,nt,
CCOc1ccc(Nc2nc(NCC3CCCO3)c3ccccc3n2)cc1 (stereo not given),-6.7*,-6.7,i,i,i,
Cc1sc2ncnc(SCC(=O)N3CCN(C(=O)c4ccco4)CC3)c2c1C,i,0.17,nt,nt,nt,
N#Cc1ccccc1CSc1nc2ccsc2c(=O)n1Cc1ccccn1,i,nt,nt,nt,nt,
Nc1ccccc1SCc1ccccc1Cl,i,nt,nt,nt,nt,
CC(C)=CCC/C(C)=C/CCC(C)NCCN1CCNCC1 (stereo not given),i,nt,nt,nt,nt,
Cc1cccc(COCC(Cc2ccccc2)N2CCN(C(=O)c3ccc(Cl)c(Cl)c3)CCC2=O)c1 (stereo not given),i,nt,nt,nt,nt,
O=C1c2oc3ccc(Cl)cc3c(=O)c2C(c2cccc(Br)c2)N1CCO (stereo not given),-11*,-11,i,i,i,
C=C1SC(Nc2c(C)cccc2C)=NC12CCCCC2,i,nt,nt,nt,nt,
Cc1cc(Oc2cnn(C(C)(C)C)c(=O)c2Cl)cc(C(C)C)c1,-11*,-11,-34%*,-30%*,-32%*,KCNQ2 inh confirm=i
O=C(Nc1cccc(F)c1)N1CCCC(CNS(=O)(=O)Cc2ccccc2)C1 (stereo not given),i,2.9,nt,nt,nt,
COc1ccccc1Nc1nc(N)nc(CN2CCCCC2)n1,i,nt,nt,nt,nt,
N#C/C(=C\c1cn(CCOc2ccccc2)c2ccccc12)C(=O)NCc1cccs1,i,1.3,nt,nt,nt,
O=C(/C=C/c1ccccc1Br)c1ccc2c(c1)OCO2,-6.8*,-6.8,i,i,i,
COc1ccccc1NC(=O)C(C)OC(=O)C1CCC(C(C)(C)C)CC1 (stereo not given),-8.4*,-8.4,-31%*,i,i,KCNQ2 inh confirm=i
CCc1c(C)sc2nc3c(C(=O)N4CCOCC4)cc(C(=O)c4cc(F)ccc4O)cn3c(=O)c12,-8.5*,-8.5,-24%*,i,i,KCNQ2 inh confirm=+
CCN(Cc1ccccc1)C(=O)CCc1nnc(CCCc2ccccc2)o1,-10*,-10,-26%*,i,i,KCNQ2 inh confirm=+
O=C(c1cc(Cl)nc2ccccc12)N1CCc2ccccc2C1,i,nt,nt,nt,nt,

# Screening data (PubChem)
